Results reported in the OligoGym collection.

Biological target: SEC61B
Assay: pooled miR-30 sensor sort-seq; sequence = guide strand
Settings: shRNA
Also: reference of the scale not given here.

Sequence | sensor-assay potency score (higher = more potent)
ATGTGCAACATAAATACAGAAG | -1.59
AAATGTGCAACATAAATACAGA | -1.05
TAGAATCGCCACATCCCCCCGG | -0.342
TCTTCTGTGTAGAATCGCCACA | -0.746
TTCCTCTGCCGGACAGTGGATC | -1.27
ATCTTCTGTGTAGAATCGCCAC | -0.702
TACTGGAACAGGGCCAACTTTG | -1.5
TAAAACAGCAAGCTTACAGAAA | -1.05
TGCAACATAAATACAGAAGCGA | -0.661
TTCTGTGTAGAATCGCCACATC | -0.647
ATAACCAATACTGGAACAGGGC | -0.892
TGGAACAGGGCCAACTTTGAGC | -1.17

Biological target: SEC62
Assay: as above
Settings: shRNA

Sequence | sensor-assay potency score (higher = more potent)
TTCAATATGGTAATCAGCCAAC | -1.13
TTTGTTGGACAGTTGAATCGAA | 0.088
TTTAAGTCTGCTTTTGGTCCTT | 0.441
TAAAGCTTCCTCTCCTTTCTTG | 0.192
TCCATTTCCACTACTGTGCTGG | -0.484
TTGTTGGACAGTTGAATCGAAG | -1.44
TAAATAAAGCTTCCTCTCCTTT | -0.505
TTCTATAAAATGAAGGACCGAA | -0.0759
TTATGTACAGAATACACTTTAC | -1.09
TAGTCAACCACAGACTCCCTGG | -0.485
TATGTCTTTATCATATTTCATT | -1.38
TGACTTTTCCTCACTGTCGGAC | -0.575
